Common to all, as to assay type: functional
The target of assay [1] is Solute carrier family 2, facilitated glucose transporter member 1 (Homo sapiens) (UniProt P11166). Description: ST_JUDE_LEISH: Cytotoxicity at 2uM final concentration against transgenic Leishmania Mexicana promastigotes LmGLUT1 that are glucose transport deficient and complemented with the human glucose transporter GLUT1. Activity is measured by DNA content using SYBR green in vitro.

Assay [2] addresses Hexose transporter 1 (Plasmodium falciparum) (UniProt O97467). Kind of assay: ST_JUDE_LEISH: Cytotoxicity at 2uM final concentration against transgenic Leishmania Mexicana promastigotes LmPfHT that are glucose transport deficient and complemented with the Plasmodium falciparum hexose transporter. Activity is measured by DNA content using SYBR green in vitro.
Assay [3] addresses Glucose transporter (Leishmania mexicana) (UniProt O61059). Kind of assay: ST_JUDE_LEISH: Cytotoxicity at 2uM final concentration against transgenic Leishmania Mexicana promastigotes LmGT2 that are glucose transport deficient and complemented with the L. Mexicana glucose transporter 2. Activity is measured by DNA content using SYBR green in vitro.

Chain of Solute carrier family 2, facilitated glucose transporter member 1 (Homo sapiens) (P11166 whole entry): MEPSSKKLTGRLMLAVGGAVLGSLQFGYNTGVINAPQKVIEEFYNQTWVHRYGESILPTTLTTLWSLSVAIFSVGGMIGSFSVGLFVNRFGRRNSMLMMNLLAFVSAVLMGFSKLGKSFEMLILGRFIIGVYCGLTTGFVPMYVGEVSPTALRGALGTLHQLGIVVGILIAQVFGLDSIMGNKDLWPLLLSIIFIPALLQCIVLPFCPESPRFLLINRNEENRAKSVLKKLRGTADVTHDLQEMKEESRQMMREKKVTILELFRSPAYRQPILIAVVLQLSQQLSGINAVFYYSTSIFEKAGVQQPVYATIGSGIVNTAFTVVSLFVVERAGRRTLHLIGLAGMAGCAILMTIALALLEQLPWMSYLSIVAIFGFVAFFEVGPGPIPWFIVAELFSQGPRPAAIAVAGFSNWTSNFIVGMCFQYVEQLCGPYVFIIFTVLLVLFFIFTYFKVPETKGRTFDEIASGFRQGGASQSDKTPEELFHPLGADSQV

For the compound `CC(=O)NCCNc1nccc(N2CCc3ncnc(Nc4ccc(OCc5cccc(F)c5)c(Cl)c4)c3C2)n1`, the inhibition (usually the drop in the measured response relative to a control, in per cent) in assay [1] is 0.07%; in assay [2], -2.13%; in assay [3] it was -2.74%.

`CCCCCn1c(Sc2ccc(C#N)c([N+](=O)[O-])c2)nnc1-c1cccs1`: the inhibition in assay [1] came out at 2.86%; in assay [2] it was 6.4%; in assay [3], 2.32%.

As for `CN(C)c1ccc(NC(=O)Nc2ccnc3ccccc23)cc1Br`, the values for the inhibition in assay [1], in assay [2] and in assay [3] were 8.81%, 8.16% and 6.85%, respectively.

As to `c1ccc(C2CCC(N3CCC(N4CCCC4)CC3)CC2)cc1` (stereo not given), the values for the inhibition in assay [1], in assay [2] and in assay [3] were 0.84%, -0.62% and 1.54%, respectively.

Take `O=C(NC1CCCCC1)N(Cc1cccc(-c2ccc(CNC3CCCC3)cc2)c1)C1CCN(Cc2ccccc2)CC1`: the inhibition in assay [1] stood at 16%; in assay [2], 14.6%; in assay [3], 9.9%.

As to `O=C(Nc1cc(C(F)(F)F)cc(C(F)(F)F)c1)c1cccc([N+](=O)[O-])c1`, the inhibition in assay [1] came to 3.73%; in assay [2], 4.66%; in assay [3], 2.84%.

In the case of `Cc1ccc(Oc2ccc(NC(=O)CNc3ccccc3N3CCCC3=O)cc2)cc1`, the inhibition in assay [1] came out at 6%; in assay [2], 6.14%; in assay [3], 5.01%.

Take `CNC(=O)c1cnc(Nc2ccc(N3CCOCC3)cc2)nc1Nc1cccc(OC)c1`: the inhibition was -0.53% in assay [1], -1.08% in assay [2] and -2.23% in assay [3].

With `CS(=O)(=O)c1cc2c(Nc3ccc(N4CCOCC4)cc3)c(C(N)=O)cnc2cc1Br`, the inhibition worked out at 4.41% in assay [1], 1.07% in assay [2] and 3.69% in assay [3].

As to `N#Cc1ccc(C=NNc2nc3ccccc3[nH]2)cc1`, the inhibition in assay [1] was 3.61%; in assay [2], 1.98%; in assay [3] it was -0.11%.

Take `N#Cc1ccc(/C=C/C(=O)NCCCCCN2CCN(C(=O)Nc3ccc(Cl)c(C(F)(F)F)c3)CC2)cc1`: the values for the inhibition in assay [1], in assay [2] and in assay [3] were 5.8%, 4.08% and 1.97%, respectively.

Regarding `CC(C)(C)C1CCc2onc(C(=O)Nc3cc(Cl)ccc3O)c2C1` (stereo not given), the values for the inhibition in assay [1], in assay [2] and in assay [3] were 7.15%, 5.86% and 4.8%, respectively.

Take `O=C1c2cc(I)ccc2SC1c1ccccc1` (stereo not given): the results for the inhibition in assay [1], in assay [2] and in assay [3] were 1.22%, 0.48% and 0.13%, respectively.

Turning to `NC(=O)c1cccc(C(=O)Nc2cccc(-c3cccc(-c4nc5cc(C(F)(F)F)ccc5[nH]4)c3)c2)c1`, the inhibition in assay [1] is -0.51%; in assay [2], 0.13%; in assay [3] it was 0.83%.

As to `COc1ccc(CN2CCCN(Cc3cccc(NC(=O)c4cc5ccccc5s4)c3)CC2)cc1`, the inhibition is 0.39% in assay [1], -0.1% in assay [2] and -1.39% in assay [3].

On to `CCCNCc1ccc(-c2ccc(CN(CCOC)C(=O)CCc3ccc(OC)cc3)cc2)nc1`, for which the inhibition is 0.6% in assay [1], -1.02% in assay [2] and 1.11% in assay [3].

For the compound `Fc1ccc2[nH]c3c(NCCN4CCCCC4)ncnc3c2c1`, the inhibition is -3.47% in assay [1], -0.73% in assay [2] and -1.11% in assay [3].

As to `Cc1cccc2nc(-c3cccc(-c4cccc(CN5CCN(c6ccncc6)CC5)c4)c3)[nH]c12`, the values for the inhibition in assay [1], in assay [2] and in assay [3] were 1.34%, 0.76% and 0.37%, respectively.

With `Cc1cc(C(=O)N[C@H]2CCN(Cc3ccc(OCCCN(C)C)cc3)C2)ccc1Br`, the inhibition in assay [1] was determined as 0.17%; in assay [2], 0.95%; in assay [3] it was 1.98%.

Take `Cc1c(O)cccc1Nc1ccnc2ccc(C(F)(F)F)cc12`: the results for the inhibition in assay [1], in assay [2] and in assay [3] were -0.14%, 0.25% and -1.33%, respectively.

As to `COc1ccc(NC(=O)N2CCCN(CCCCCNC(=O)/C=C/c3ccc(C(F)(F)F)cc3)CC2)cc1Cl`, the inhibition in assay [1] is -0.26%; in assay [2], -1.14%; in assay [3] it was 2.8%.

Turning to `O=C(/C=C/c1ccccc1Cl)NC1CCC(CN2CCC(c3c[nH]c4ccncc34)CC2)CC1` (stereo not given), the inhibition was -0.19% in assay [1], 0.35% in assay [2] and 1.34% in assay [3].

As to `O=C(NCC(c1ccc(C(F)(F)F)cc1)N1CCCC1)c1cc(-c2ccncc2)c(-c2cccc(O)c2)o1` (stereo not given), the inhibition in assay [1] was 0.81%; in assay [2] it was -0.82%; in assay [3] it was -0.08%.

Take `CS(=O)(=O)CCNCc1cccc(-c2cc3c(Nc4ccc5c(cnn5Cc5ccccc5)c4)ncnc3s2)c1`: the inhibition is 2.62% in assay [1], -0.73% in assay [2] and 0.63% in assay [3].

`Cc1ccccc1C1CCN(c2ccc(NC(=O)c3ccc(Cl)nc3)cc2)CC1`: the figures for the inhibition in assay [1], in assay [2] and in assay [3] were 3.34%, -3.74% and 3.84%, respectively.

For `CCCCCCOc1ccc(C(=O)N[C@H]2CCN(CCCCCNC(=O)/C=C/c3ccc(Cl)c(Cl)c3)C2)cc1`, the inhibition in assay [1] is 0.31%; in assay [2], -0.9%; in assay [3], 1.12%.

With `COc1ccc(C(=O)N2CCc3cc4nccc(N5CCN6CCC[C@H]6C5)c4cc32)cc1`, the inhibition was 2.59% in assay [1], 3.64% in assay [2] and 4.3% in assay [3].

For `O=S(=O)(NCCCN1CCOCC1)c1ccc2nccc(Nc3ccc(Oc4ccccc4)cc3)c2c1`, the inhibition in assay [1] was -1.16%; in assay [2] it was -0.87%; in assay [3], -0.94%.

For `COCCNCc1cccc(-c2ccc3c(Nc4ccc(Oc5cccnc5)cc4)ccnc3c2)c1`, the inhibition was 1.93% in assay [1], 2.56% in assay [2] and 2.93% in assay [3].

`CC(C)(C)c1cc(C(=O)N2CCN(c3ccc(C(F)(F)F)cn3)CC2)n(Cc2ccc(F)cc2)n1`: the inhibition in assay [1] was -1.9%; in assay [2], -3.19%; in assay [3] it was -1.88%.

Turning to `COc1c(C2CCN(CCCCNC(=O)c3ccc(-c4ccc(C#N)cc4)c(O)c3)CC2)ccc2c1CCCC2`, the inhibition was -0.29% in assay [1], -0.43% in assay [2] and 0.55% in assay [3].

Turning to `CC(=O)Nc1ccc(Cl)c(Cl)c1`, the inhibition in assay [1] was -0.84%; in assay [2], 0.05%; in assay [3] it was -0.72%.

As for `COc1ccc(NC(=O)CCNc2cc(C)nc(NCCc3ccccc3)n2)cc1`, the inhibition amounted to 4.71% in assay [1], 4.04% in assay [2] and 2.42% in assay [3].

Take `O=C(N[C@@H](Cc1ccccc1)C(=O)NC1CCCCCC1)c1ccc(O)c(-c2cccc(C(F)(F)F)c2)c1`: the inhibition was 5.83% in assay [1], 4.69% in assay [2] and 0.57% in assay [3].

In the case of `C[C@@H]1CN(C(c2cccc(O)c2)c2cccc(C(=O)N(C)c3cccc(F)c3)c2)[C@@H](C)CN1C(c1cccc(O)c1)c1cccc(C(=O)N(C)c2cccc(F)c2)c1` (stereo not given in full), the inhibition was determined as 3.79% in assay [1], 2.73% in assay [2] and 2.45% in assay [3].
